# Calls of active or inactive are those of the source. Unless noted, how the calls were made is not given here.
# Experiments:
# [1] = A549 cell viability effects, profiling panel, calcein-AM fluorescence, 48 h, basal (AID 1162); conditions: higher = more signal; further: test concentration not given here
# [2] = adipocyte viability effects, profiling panel, cell-based, 3T3-L1 adipocytes, calcein-AM fluorescence, 48 h, basal (AID 1163); conditions: 3T3-L1 adipocytes viability, higher = more signal; further: test concentration not given here
# [3] = HepG2 cell viability effects, profiling panel, calcein-AM fluorescence, 48 h, basal (AID 1164); conditions: higher = more signal; further: test concentration not given here
# [4] = MM1S cell viability effects, profiling panel, calcein-AM fluorescence, 48 h, basal (AID 1165); conditions: higher = more signal;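 further: viability of MM1S multiple myeloma cells under basal unstimulated conditions; test concentration not given here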
# [5] = basal RPMI8226 viability, no added stimulus, profiling panel, cell-based, calcein-AM fluorescence, 48 h, PK04 Diversity Set (AID 1166); conditions: RPMI8226 myeloma viability, higher = more signal;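 further: cells grown under basal conditions without added stimulus; test concentration not given here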
# [6] = basal HepG2 mitochondrial membrane potential changes, profiling panel, cell-based, JC-1 fluorescence, 24 h, 100 nL compound (AID 1167); conditions: higher = more signal; further: test concentration not given here
# [7] = basal 3T3-L1 adipocyte mitochondrial potential changes, profiling panel, cell-based, JC-1 fluorescence, 3T3-L1 adipocytes, 24 h, 100 nL compound (AID 1168); conditions: JC-1 mitochondrial fluorescence, higher = more signal, called active from +8 up or from −8 down; further: test concentration not given here
# [8] = basal RPMI8226 mitochondrial membrane potential changes, profiling panel, cell-based, JC-1 fluorescence, 24 h, 100 nL compound (AID 1169); conditions: RPMI8226 myeloma, JC-1 mitochondrial potential fluorescence, higher = more signal; further: test concentration not given here
# [9] = basal MM1S mitochondrial membrane potential changes, profiling panel, cell-based, JC-1 fluorescence, 24 h, 100 nL compound (AID 1170); conditions: higher = more signal; further: test concentration not given here
# [10] = A549 lung cancer cell viability effects, profiling panel, resazurin fluorescence, 24 h, PK04 Diversity Set (AID 1171); conditions: higher = more signal, called active from +8 up or from −8 down; further: test concentration not given here
# [11] = HepG2 liver cancer cell viability effects, profiling panel, resazurin fluorescence, 24 h, PK04 Diversity Set (AID 1172); conditions: higher = more signal; further: test concentration not given here
# [12] = basal S. cerevisiae growth modulation, no modifier, primary screen, OD600, strain BY4716, 24 h, basal condition (AID 1173); conditions: OD600, 24 h, higher = more signal, called active from +8 up or from −8 down
# [13] = MM1S myeloma cell viability, profiling panel, resazurin fluorescence, basal, 24 h, PK04 Diversity Set (AID 1174); conditions: higher = more signal, called active from +8 up or from −8 down;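 further: MM1S multiple myeloma cell line; test concentration not given here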
# [14] = target: Dihydroorotate dehydrogenase (quinone), mitochondrial (Plasmodium falciparum (isolate 3D7)) (UniProt Q08210); test: PfDHODH enzyme inhibitors, primary screen, biochemical, C-terminal His tag, absorbance 600 nm (AID 1175); conditions: DCIP absorbance 600 nm, higher = more signal, called active from +8 up or from −8 down;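 further: recombinant parasite enzyme with a five histidine tag at its C terminus; test concentration not given here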
# [15] = P. aeruginosa biofilm formation inhibitors, primary screen, strain PAO1, LB-PBS medium, absorbance 600 nm (AID 1176); further: test concentration not given here; conditions: P. aeruginosa PAO1 growth/biofilm, A600, 12 h; higher = more signal
# [16] = S. cerevisiae RM11-1a growth modifiers, primary screen, strain RM11-1a, OD600, basal, 24 h (AID 1177); conditions: OD600, 24 h, higher = more signal, called active from +8 up or from −8 down;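 further: cultures grown under basal conditions with no added stressor; test concentration not given here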
# [17] = E. coli acrAB mutant growth effects, primary screen, E. coli filamentation inducers, strain DRC39, OD650, 24 h (AID 1178); conditions: higher = more signal, called active from +8 up or from −8 down;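 further: growth measured as culture turbidity by optical density at 650 nm; test concentration not given here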
# [18] = E. coli acrAB mutant growth effects, primary screen, E. coli filamentation inducers, strain DRC39, OD650, 48 h (AID 1179);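 further: screen aims at cell division blockers that make cells filament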; conditions: E. coli DRC39 delta-acrAB growth, higher = more signal, called active from +8 up or from −8 down
# [19] = RPMI8226 myeloma cell viability, profiling panel, resazurin fluorescence, basal, 24 h, PK04 Diversity Set (AID 1180); conditions: higher = more signal;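 further: RPMI8826 multiple myeloma cell line at 5000 cells per well; test concentration not given here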
# [20] = target: E3 ubiquitin-protein ligase XIAP (Homo sapiens) (UniProt P98170); test: XIAP binders, primary screen, biophysical, small-molecule microarray, fluorescence 635 nm (AID 1181); conditions: small-molecule microarray binding, higher = more signal;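 further: score merges 667 nm emission and signal to noise over triplicate slides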
# Chain of E3 ubiquitin-protein ligase XIAP (Homo sapiens) (P98170 whole entry, looked up): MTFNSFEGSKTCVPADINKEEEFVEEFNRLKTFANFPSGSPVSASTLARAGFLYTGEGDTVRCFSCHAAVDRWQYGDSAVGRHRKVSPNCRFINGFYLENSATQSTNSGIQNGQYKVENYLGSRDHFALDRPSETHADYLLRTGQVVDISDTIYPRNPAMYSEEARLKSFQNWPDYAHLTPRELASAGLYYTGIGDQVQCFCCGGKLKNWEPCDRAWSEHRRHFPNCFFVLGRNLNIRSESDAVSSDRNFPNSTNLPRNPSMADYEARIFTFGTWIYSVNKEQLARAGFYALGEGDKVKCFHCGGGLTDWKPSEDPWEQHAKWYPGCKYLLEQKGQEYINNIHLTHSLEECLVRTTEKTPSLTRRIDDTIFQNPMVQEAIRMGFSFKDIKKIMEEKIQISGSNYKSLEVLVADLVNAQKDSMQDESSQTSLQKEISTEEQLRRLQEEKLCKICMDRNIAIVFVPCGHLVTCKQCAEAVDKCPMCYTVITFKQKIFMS
# Chain of Dihydroorotate dehydrogenase (quinone), mitochondrial (Plasmodium falciparum (isolate 3D7)) (Q08210 whole entry, looked up): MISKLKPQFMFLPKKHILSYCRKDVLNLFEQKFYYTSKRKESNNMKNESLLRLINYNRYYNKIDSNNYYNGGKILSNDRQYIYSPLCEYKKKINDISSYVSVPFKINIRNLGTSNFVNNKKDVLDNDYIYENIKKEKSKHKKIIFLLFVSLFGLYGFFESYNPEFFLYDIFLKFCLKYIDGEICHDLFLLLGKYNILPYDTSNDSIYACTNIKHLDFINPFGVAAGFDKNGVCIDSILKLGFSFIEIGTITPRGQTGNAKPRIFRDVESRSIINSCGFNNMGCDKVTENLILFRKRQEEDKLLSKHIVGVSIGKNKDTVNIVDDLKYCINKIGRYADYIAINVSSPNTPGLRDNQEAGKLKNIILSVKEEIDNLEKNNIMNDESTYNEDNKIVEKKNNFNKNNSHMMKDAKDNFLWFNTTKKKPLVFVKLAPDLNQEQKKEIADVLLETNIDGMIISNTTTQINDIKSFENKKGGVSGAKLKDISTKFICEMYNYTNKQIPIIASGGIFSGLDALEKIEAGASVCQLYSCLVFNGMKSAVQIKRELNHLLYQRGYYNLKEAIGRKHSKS
SMILES,z-score [1],z-score [2],z-score [3],z-score [4],z-score [5],z-score [6],z-score [7],z-score [8],z-score [9],z-score [10],z-score [11],z-score [12],z-score [13],composite z-score [14],z-score [15],z-score [16],z-score [17],z-score [18],z-score [19],composite z-score [20]
O=C(NN=C1C[C@@H](O)[C@@H](O)[C@@H]2[C@@H]3C(=O)N(Cc4ccccc4)C(=O)[C@@H]3CC[C@@H]12)OCc1ccccc1,0.272,-0.201,-0.258,0.372,0.582,1.23,0.806 (inactive),-0.37,-1.53,-0.534 (inactive),0.348,-1.17 (inactive),0.0873 (inactive),-1.65 (inactive),0.352 (inactive),-0.139 (inactive),0.851 (inactive),0.279 (inactive),0.131,-0.0344
O=C1[C@H]2[C@H]3[C@H](O)[C@H](O)CC(=NOC[C@@H](O)COCc4ccco4)[C@H]3CC[C@H]2C(=O)N1C[C@@H]1CCCO1,-0.0501,-1.11,-1.22,0.313,-0.907,-0.809,-0.605 (inactive),-0.271,-0.278,0.622 (inactive),0.639,0.0107 (inactive),-0.324 (inactive),-0.199 (inactive),0.07 (inactive),-0.0915 (inactive),-0.481 (inactive),-0.467 (inactive),0.15,-0.217
COc1ccc(O[C@H]2C=C[C@@H](c3ccccc3)O[C@@H]2CON=CC[C@@H]2C=C[C@H](OC(C)=O)[C@@H](COC(C)=O)O2)cc1,0.0639,-0.0129,-0.555,0.306,-1.17,-1.33,-0.112 (inactive),-0.0648,0.491,-0.247 (inactive),0.185,2.06 (inactive),-0.0893 (inactive),0.0159 (inactive),0.405 (inactive),1.34 (inactive),0.503 (inactive),-0.185 (inactive),-0.604,0.0391
COC(=O)[C@H](C)NC(=O)CCC1CC(OC(=O)NCc2ccc3c(c2)OCO3)CC2(CCCC(COC(=O)NCc3cccc(C(F)(F)F)c3)O2)O1 (stereo not given in full),-0.828,-0.0811,-1.55,-2.05,0.442,-1.44,-0.123 (inactive),0.619,-0.213,0.0249 (inactive),-0.443,-0.817 (inactive),0.374 (inactive),-0.303 (inactive),0.484 (inactive),-0.476 (inactive),0.298 (inactive),0.079 (inactive),0.459,0.0566
CCOC(=O)C1=NO[C@]2(C=C(Br)C3(OCCCO3)[C@H]3O[C@H]32)C1,-0.718,-0.188,-0.186,-0.986,-0.172,-1.04,-0.207 (inactive),0.157,0.199,0.0721 (inactive),-0.706,-0.175 (inactive),-0.734 (inactive),-0.671 (inactive),-0.646 (inactive),-0.847 (inactive),0.336 (inactive),0.645 (inactive),-0.549,0.201
CCC=CCCC(OC(=O)c1ccc(Br)cc1)C1=CCCCC1=O (stereo not given),-0.211,-0.648,-0.805,-3.68,-3.51,-1.12,-0.711 (inactive),-0.449,-1.97,0.863 (inactive),-0.0791,-2.43 (inactive),-1.06 (inactive),-1.38 (inactive),0.119 (inactive),-0.791 (inactive),0.181 (inactive),0.0322 (inactive),-0.88,-0.291
O=C1[C@H]2[C@H]3[C@H](O)[C@H](O)CC(=NOCc4ccccc4)[C@H]3CC[C@H]2C(=O)N1Cc1ccc2c(c1)OCO2,0.446,0.717,-1.25,0.424,-1.69,0.701,-0.802 (inactive),0.0189,0.349,0.392 (inactive),0.616,-0.0033 (inactive),0.13 (inactive),-0.51 (inactive),-0.695 (inactive),0.0065 (inactive),0.698 (inactive),-1.38 (inactive),0.129,-0.0663
COC(=O)CC=C[C@@H](C)[C@@H](C=NO[C@@H]1O[C@H](COC(C)=O)[C@@H](OC(C)=O)[C@H](OC(C)=O)[C@H]1OC(C)=O)OC,-0.999,-0.351,0.2,-0.171,0.418,-0.699,-1.19 (inactive),0.128,-0.0985,1 (inactive),0.992,-0.298 (inactive),-0.205 (inactive),0.159 (inactive),0.0738 (inactive),-0.0389 (inactive),-1.03 (inactive),-0.932 (inactive),0.672,0.127
CCC1=NOC(CCC2CC(OC(=O)NCc3cccc4c3OCO4)CC3(CCCC(COC(=O)NCCc4ccccc4OC)O3)O2)C1 (stereo not given),-1.02,0.405,-2.26,-3.6,-3.84,0.559,-0.197 (inactive),-0.77,-2.17,0.492 (inactive),-0.211,-0.101 (inactive),0.0125 (inactive),-0.104 (inactive),1.43 (inactive),-0.509 (inactive),1.13 (inactive),0.918 (inactive),0.718,-0.294
CCOC(=O)C1=NO[C@@]2(C=C(Br)C3(OCCCO3)[C@H]3O[C@H]32)C1,-0.433,0.672,0.0307,0.777,-0.468,0.448,0.139 (inactive),-0.723,0.308,-0.542 (inactive),-0.68,-0.303 (inactive),-0.227 (inactive),0.552 (inactive),0.356 (inactive),0.227 (inactive),0.58 (inactive),0.643 (inactive),-0.249,0.0657
COc1ccc(O[C@H]2C=C[C@@H](c3ccccc3)O[C@@H]2COC(=O)CCC(C)=NOC(C)CN2CCCc3nc(C)c(C)cc32)cc1 (stereo not given in full),1.12,0.0929,0.919,-1.2,-0.63,1.54,-0.0369 (inactive),-0.455,-1.18,1.21 (inactive),1.21,-0.729 (inactive),-0.317 (inactive),-0.154 (inactive),-0.336 (inactive),1.37 (inactive),1.09 (inactive),0.129 (inactive),0.757,-0.127
CO[C@@H]1COC(=O)[C@H](CCSC)NC(=O)CC=C[C@@H](C)COC(=O)CCC[C@H]1C,0.471,-0.304,-0.764,-0.38,-0.687,1.95,-0.688 (inactive),-0.194,-0.0804,0.977 (inactive),1.09,-0.509 (inactive),-0.11 (inactive),-0.555 (inactive),-0.892 (inactive),0.0665 (inactive),0.104 (inactive),0.156 (inactive),0.53,0.871
O=c1n(Cc2cc3c(cc2Cl)OCO3)c(=O)n2n1CC[C@@H]1C(=NOCc3ccccc3)[C@H]3O[C@H]3[C@@H](O)[C@@H]12,0.7,-0.362,0.941,-0.64,0.341,1.1,0.218 (inactive),0.185,0.178,-1.11 (inactive),-0.0806,-1.61 (inactive),-0.595 (inactive),-1.22 (inactive),0.14 (inactive),-1.8 (inactive),-0.485 (inactive),-0.628 (inactive),-1.02,-0.0365
CC(=O)Nc1ccc([C@@H]2N[C@H](C(=O)O)CC[C@H]2C)cc1,0.858,0.122,-0.0918,0.402,-0.371,1.14,0.456 (inactive),-0.355,-0.0501,-0.542 (inactive),0.219,-0.236 (inactive),-0.106 (inactive),0.0947 (inactive),0.557 (inactive),0.237 (inactive),0.909 (inactive),0.781 (inactive),-0.625,-0.0445
CCCNC(=O)OC[C@H]1O[C@H](CCON=Cc2ccc(C(=O)N3[C@H](c4ccc(C)cc4)[C@@H](C)CC[C@H]3C(=O)OC)cc2)C=C[C@@H]1Oc1ccc(OC)cc1,-0.167,0.885,-0.0578,-0.164,-0.581,2.75,-3.26 (inactive),0.694,0.235,-0.471 (inactive),-0.73,1.85 (inactive),-0.686 (inactive),0.415 (inactive),0.511 (inactive),0.729 (inactive),0.567 (inactive),0.353 (inactive),-0.203,0.0623
COCOc1ccc(Br)cc1C(=O)[C@@H]1O[C@H]1c1cccc(OC)c1,0.131,0.314,-0.418,-2.86,-1.51,-1.39,-0.276 (inactive),-0.724,-0.261,-0.486 (inactive),-0.0514,-8.36 (active),-1.86 (inactive),0.0095 (inactive),-0.257 (inactive),0.45 (inactive),0.534 (inactive),0.35 (inactive),-0.516,0.184
COC(=O)[C@@H]1CC[C@H](C)[C@@H](c2ccc(C)cc2)N1C(=O)c1ccc(C=NOC[C@@H](C)[C@H](OCc2ccccc2)C(C)C)cc1,0.188,0.903,2.13,-0.168,-0.0791,1.6,-0.483 (inactive),-0.998,-1.01,-1.19 (inactive),-0.625,-2.56 (inactive),-0.795 (inactive),-0.869 (inactive),-1.16 (inactive),-2.18 (inactive),0.413 (inactive),-1.07 (inactive),-0.987,-0.135
CCOC(=O)[C@H](CC(C)C)NC(=O)CCC1CC(OC(=O)NCCc2ccc(F)cc2)CC2(CCCC(COC(=O)NCCc3ccc(Cl)cc3)O2)O1 (stereo not given in full),-0.977,0.248,-0.49,0.73,-1.23,-1.04,0.133 (inactive),-0.0969,-0.232,0.608 (inactive),0.182,0.0981 (inactive),-0.0687 (inactive),-0.188 (inactive),0.213 (inactive),-0.596 (inactive),-0.0646 (inactive),-0.617 (inactive),0.48,-0.247

# — PubChem BioAssay
